Holding throughout (test): yeast three-hybrid, YBZ-1, SC-Leu-His + 0.5 mM 3-AT, 4 days
Conditions in all cases: tags: N-Gal4 AD-HA kept; label: inside an RPR1-promoter hybrid RNA with tandem MS2 sites; ssRNA

One assay has as its target PUM1 PUF domain R8-QWS (Homo sapiens, UniProt Q14671 828-1176, N1122Q;Y1123W;Q1126S). In a few lines:
(§1)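 The interaction score is the logarithmic change in variant frequency from input to selection. It uses log2, with a pseudocount of 1 for absent variants, and frequencies came from PCR-amplified, Illumina-sequenced repeat regions. The libraries were Pumilio-1 PUF domains randomized at the three base-contacting residues per repeat, co-expressed with matching RNA elements in strain YBZ-1 (LexA–MS2 coat fusion, HIS3 reporter). Plating lasted four days on SC-Leu (input) or SC-Leu-His + 0.5 mM 3-AT (selection).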

Another assay concerns the target PUM1 PUF domain R8-HWL (Homo sapiens, UniProt Q14671 828-1176, N1122H;Y1123W;Q1126L). In a few lines: as §1
In another assay the target is PUM1 PUF domain R3-CNY (Homo sapiens, UniProt Q14671 828-1176, R936N;Q939Y). Put shortly:
as §1

In the next assay the target is T1, PUM1 PUF domain R6-SFQ (Homo sapiens, UniProt Q14671 828-1176, N1043S;Y1044F).
T1 sequence: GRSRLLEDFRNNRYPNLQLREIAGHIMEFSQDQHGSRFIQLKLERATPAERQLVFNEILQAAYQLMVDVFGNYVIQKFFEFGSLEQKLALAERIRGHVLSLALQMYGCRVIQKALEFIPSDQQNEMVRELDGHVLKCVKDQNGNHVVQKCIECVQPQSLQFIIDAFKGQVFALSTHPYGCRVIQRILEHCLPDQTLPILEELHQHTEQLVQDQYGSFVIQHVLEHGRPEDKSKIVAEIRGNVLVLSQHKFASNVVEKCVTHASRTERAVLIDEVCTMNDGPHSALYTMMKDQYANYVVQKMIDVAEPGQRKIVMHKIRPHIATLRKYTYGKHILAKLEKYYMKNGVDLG
In a few lines: as §1

A further assay addresses T2, PUM1 PUF domain R6-HFG (Homo sapiens, UniProt Q14671 828-1176, N1043H;Y1044F;Q1047G).
T2 sequence: T1 sequence with S216H, Q220G
In a few lines:
as §1

The next assay concerns the target PUM1 PUF domain R8-VHR (Homo sapiens, UniProt Q14671 828-1176, N1122V;Y1123H;Q1126R). Put shortly:
as §1

The target in a further assay is PUM1 PUF domain R3-RDS (Homo sapiens, UniProt Q14671 828-1176, C935R;R936D;Q939S). In a few lines: as §1
The target in the next assay is PUM1 PUF domain R4-GWY (Homo sapiens, UniProt Q14671 828-1176, N971G;H972W;Q975Y). In a few lines: as §1
A further assay has as its target PUM1 PUF domain R3-LRC (Homo sapiens, UniProt Q14671 828-1176, C935L;Q939C). Put shortly:
as §1

The target in the next assay is PUM1 PUF domain R3-TME (Homo sapiens, UniProt Q14671 828-1176, C935T;R936M;Q939E). Put shortly: as §1
Another assay deals with PUM1 PUF domain R7-RRM (Homo sapiens, UniProt Q14671 828-1176, S1079R;N1080R;E1083M). In a few lines: as §1
For another assay, the target named is PUM1 PUF domain R7-KRS (Homo sapiens, UniProt Q14671 828-1176, S1079K;N1080R;E1083S). In a few lines: as §1
For the next assay, the target named is PUM1 PUF domain R8-HFS (Homo sapiens, UniProt Q14671 828-1176, N1122H;Y1123F;Q1126S). Put shortly: as §1
The next assay has as its target PUM1 PUF domain R5-KGR (Homo sapiens, UniProt Q14671 828-1176, C1007K;R1008G;Q1011R). Put shortly:
as §1

The target in another assay is PUM1 PUF domain R1-KLL (Homo sapiens, UniProt Q14671 828-1176, S863K;R864L;Q867L). In a few lines: as §1
For another assay, the target named is PUM1 PUF domain R7-KGS (Homo sapiens, UniProt Q14671 828-1176, S1079K;N1080G;E1083S). Put shortly:
as §1

Another assay concerns the target PUM1 PUF domain R4-DWE (Homo sapiens, UniProt Q14671 828-1176, N971D;H972W;Q975E). In a few lines: as §1

Substitutions are numbered along the chain they refer to.

For “GGCUAGAACUAGUGGAUCCCCCGGCGCCCGGCGGCUCGAGCCCGGGUAAGUGUAAAUAGUCUGCAUGCCGCCGGGCGCCAUGCCUGCAGGUCGACUCUAGAAAACAUG”, the binding signal with PUM1 PUF domain R8-QWS was 4.13 log2 enrichment (interaction score); with PUM1 PUF domain R8-HWL it was 3.96 log2 enrichment (interaction score); in the assay with PUM1 PUF domain R3-CNY, 3.55 log2 enrichment (interaction score); with PUM1 PUF domain R6-SFQ, 2.98 log2 enrichment (interaction score); with PUM1 PUF domain R6-HFG, 5.43 log2 enrichment (interaction score); with PUM1 PUF domain R8-VHR it was 3.13 log2 enrichment (interaction score).
For the sequence “GGCUAGAACUAGUGGAUCCCCCGGCGCCCGGCGGCUCGAGCCCGGGUAAGUGUAAUUAGUCUGCAUGCCGCCGGGCGCCAUGCCUGCAGGUCGACUCUAGAAAACAUG”, in the assay with PUM1 PUF domain R3-RDS, the binding signal was 2.88 log2 enrichment (interaction score).
On to “GGCUAGAACUAGUGGAUCCCCCGGCGCCCGGCGGCUCGAGCCCGGGUAAGUGUAUAUAGUCUGCAUGCCGCCGGGCGCCAUGCCUGCAGGUCGACUCUAGAAAACAUG”, for which the binding signal with PUM1 PUF domain R4-GWY is 5.08 log2 enrichment (interaction score).
With “GGCUAGAACUAGUGGAUCCCCCGGCGCCCGGCGGCUCGAGCCCGGGUAAGUGUAAGUAGUCUGCAUGCCGCCGGGCGCCAUGCCUGCAGGUCGACUCUAGAAAACAUG”, the binding signal with PUM1 PUF domain R3-LRC is 3.66 log2 enrichment (interaction score); with PUM1 PUF domain R3-TME, 4.56 log2 enrichment (interaction score).
For the sequence “GGCUAGAACUAGUGGAUCCCCCGGCGCCCGGCGGCUCGAGCCCGGGUAAGUCUAAAUAGUCUGCAUGCCGCCGGGCGCCAUGCCUGCAGGUCGACUCUAGAAAACAUG”, the binding signal with PUM1 PUF domain R7-RRM is 4.89 log2 enrichment (interaction score); in the assay with PUM1 PUF domain R7-KRS it was 4.34 log2 enrichment (interaction score).
Turning to “GGCUAGAACUAGUGGAUCCCCCGGCGCCCGGCGGCUCGAGCCCGGGUAAGCGUAAAUAGUCUGCAUGCCGCCGGGCGCCAUGCCUGCAGGUCGACUCUAGAAAACAUG”, the binding signal with PUM1 PUF domain R8-HWL is 4.14 log2 enrichment (interaction score); in the assay with PUM1 PUF domain R8-VHR it was 3.33 log2 enrichment (interaction score); with PUM1 PUF domain R8-HFS, 2.47 log2 enrichment (interaction score).
With “GGCUAGAACUAGUGGAUCCCCCGGCGCCCGGCGGCUCGAGCCCGGGUAAGUGUCAAUAGUCUGCAUGCCGCCGGGCGCCAUGCCUGCAGGUCGACUCUAGAAAACAUG”, the binding signal with PUM1 PUF domain R5-KGR was 4.53 log2 enrichment (interaction score).
For the sequence “GGCUAGAACUAGUGGAUCCCCCGGCGCCCGGCGGCUCGAGCCCGGGUAAGUGUAAAUUGUCUGCAUGCCGCCGGGCGCCAUGCCUGCAGGUCGACUCUAGAAAACAUG”, the binding signal with PUM1 PUF domain R1-KLL is 3.14 log2 enrichment (interaction score).
With “GGCUAGAACUAGUGGAUCCCCCGGCGCCCGGCGGCUCGAGCCCGGGUAAGUGUAAAUCGUCUGCAUGCCGCCGGGCGCCAUGCCUGCAGGUCGACUCUAGAAAACAUG”, the binding signal with PUM1 PUF domain R1-KLL was 4.54 log2 enrichment (interaction score).
“GGCUAGAACUAGUGGAUCCCCCGGCGCCCGGCGGCUCGAGCCCGGGUAAGUUUAAAUAGUCUGCAUGCCGCCGGGCGCCAUGCCUGCAGGUCGACUCUAGAAAACAUG”: the binding signal in the assay with PUM1 PUF domain R7-KGS is 3.39 log2 enrichment (interaction score); in the assay with PUM1 PUF domain R7-KRS, 2.06 log2 enrichment (interaction score).
Turning to “GGCUAGAACUAGUGGAUCCCCCGGCGCCCGGCGGCUCGAGCCCGGGUAAGUGUAGAUAGUCUGCAUGCCGCCGGGCGCCAUGCCUGCAGGUCGACUCUAGAAAACAUG”, the binding signal in the assay with PUM1 PUF domain R4-DWE was 4.93 log2 enrichment (interaction score).

(Values after PMC8384837, “Expanding the binding specificity for RNA recognition by a PUF domain”.)
